Bioassay records deposited in PubChem BioAssay by Broad Institute.
Only a selection was taken, and hits are over-represented in it overall.
CD40 NFkB inh – CD40 pathway inhibition in BL2 cells; BL2 NF-kB luciferase reporter, CD40L-induced, 4 h; 0.94% of 83,000 active; inhibition, % at 10 µM;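 active = mean inhibition of at least 50% with a set share of replicates also reaching that level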
Hits are given with their value; [ ] = another dose, or the depositor's remark.

`COC(=O)[C@@H]1[C@@H](CO)[C@@H]2Cn3c(ccc(-c4ccc(F)cc4)c3=O)[C@H]1N2C(=O)c1ccccc1F` gave CD40 NFkB inh inactive.
For Cc1ccc(OC(=O)N(C)C[C@@H]2OCc3ccccc3-c3c(n(C)c4ccccc34)C(=O)N([C@@H](C)CO)C[C@H]2C)cc1 the results were CD40 NFkB inh 55[25 µM].
O=C([C@H]1N[C@H]2c3cccc(=O)n3C[C@H]2[C@@H]1CO)N1CCCCC1 was read as CD40 NFkB inh inactive.
Screening COC(=O)[C@@H]1[C@@H](CO)[C@@H]2Cn3c(ccc(-c4cncnc4)c3=O)[C@H]1N2S(=O)(=O)c1ccccc1C returned CD40 NFkB inh inactive.
For c1cncc(-c2ccc(C3[C@H]4CNC[C@@H]3N4CC3CC3)cc2)c1 (some centres undefined) the results were CD40 NFkB inh inactive.
`COC(=O)[C@H]1[C@H](CO)[C@H]2Cn3c(cccc3=O)[C@@H]1N2CCc1ccccc1` gave CD40 NFkB inh inactive.
Cc1ccc(OC(=O)N(C)C[C@H]2OCc3ccccc3-c3c(n(C)c4ccccc34)C(=O)N([C@@H](C)CO)C[C@@H]2C)cc1 was read as CD40 NFkB inh inactive.
Screening CCN(CCCl)c1cc(CN(C)C)cc(NC(=O)c2ccc(C(=O)Nc3cc(CN(C)C)cc(N(CC)CCCl)c3)cc2)c1 returned CD40 NFkB inh 108.
For CCCNC(=O)N1[C@@H]2Cn3c(ccc(-c4ccccc4OC)c3=O)[C@H]1[C@@H](C(=O)OC)[C@@H]2CO the results were CD40 NFkB inh inactive.
C/C=C/c1ccc(C2[C@@H]3CN(C(=O)CN(C)C)C[C@H]2N3)cc1 (some centres undefined) was read as CD40 NFkB inh inactive.
For O=C(O)C[C@@H]1CC[C@H]2NC[C@H](O)COC[C@@H]2O1 the results were CD40 NFkB inh inactive.
Cc1ccc(OC(=O)N(C)C[C@H]2OCc3ccccc3-c3c(n(C)c4ccccc34)C(=O)N([C@H](C)CO)C[C@H]2C)cc1 was read as CD40 NFkB inh inactive.
For CCNC(=O)[C@H]1O[C@@H](n2cnc3c(N)ncnc32)[C@H](O)[C@@H]1O the results were CD40 NFkB inh inactive.
For Clc1ccc(CSC(Cn2ccnc2)c2ccc(Cl)cc2Cl)cc1 (centres undefined) the results were CD40 NFkB inh 49.
`COc1ccc(CC2C(=O)NC(C)C(=O)N(C)C3C(=O)N(C)C(Cc4ccc(O)c(c4)Oc4ccc(cc4)C3O)C(=O)NC(C)C(=O)NC(C)C(=O)N2C)cc1` (centres undefined) gave CD40 NFkB inh 124.
Screening CC(C)C1(NC(=O)C2CC3c4cccc5[nH]cc(c45)CC3N(C)C2)OC2(O)C3CCCN3C(=O)C(Cc3ccccc3)N2C1=O (centres undefined) returned CD40 NFkB inh inactive.
For C[C@H](CO)N1C[C@H](C)[C@@H](CN(C)C(=O)Oc2ccccc2)OCc2ccccc2-c2c(n(C)c3ccccc23)C1=O the results were CD40 NFkB inh inactive.
NC(=O)c1c(Br)n(C2OC(CO)C(O)C2O)c2ncnc(N)c12 (centres undefined) was read as CD40 NFkB inh 56.
`O=C(O)[C@@H]1[C@@H](CO)[C@@H]2Cn3c(ccc(-c4ccccc4)c3=O)[C@H]1N2C(=O)C1CCCCC1` gave CD40 NFkB inh inactive.
`COC(=O)[C@@H]1[C@@H](CO)[C@@H]2Cn3c(cccc3=O)[C@H]1N2Cc1nccs1` gave CD40 NFkB inh inactive.
For C/C=C/c1ccc([C@@H]2[C@H](CO)N3CCCCN(C(=O)Cc4cccnc4)C[C@@H]23)cc1 the results were CD40 NFkB inh inactive.
`COc1cc2cc(C(=O)N3CC(COS(C)(=O)=O)c4ccc(O)cc43)[nH]c2c(OC)c1OC` (centres undefined) gave CD40 NFkB inh 91.
`C=CCN1CCC23c4c5ccc(O)c4OC2/C(=N\NC(=O)c2ccccc2)CCC3(O)C1C5` (centres undefined) gave CD40 NFkB inh inactive.
For CN1CCC2(c3cccc(O)c3)Cc3nc4ccccc4cc3CC2C1 (centres undefined) the results were CD40 NFkB inh inactive.
`C=CCN1[C@@H]2CN(C(C)=O)C[C@H]1C2c1ccccc1` (some centres undefined) gave CD40 NFkB inh inactive.
CC1CCOC(=O)C=CC=CC(=O)OC2CC3OC4C5OC5(C)C(O)CC4(COC(=O)C1O)C2(C)C31CO1 (centres undefined) was read as CD40 NFkB inh 95.
For N#Cc1c(Br)n(C2OC(CO)C(O)C2O)c2ncnc(N)c12 (centres undefined) the results were CD40 NFkB inh 83.
Screening O=C1CNC[C@H]2[C@H](c3ccc(Br)cc3)[C@H](CO)N12 returned CD40 NFkB inh inactive.
For O=C1CNC[C@@H]2[C@H](c3ccc(Br)cc3)[C@@H](CO)N12 the results were CD40 NFkB inh inactive.
Screening O=C1Nc2cc(Cl)c(Cl)cc2N2CCNCC12 (centres undefined) returned CD40 NFkB inh inactive.
Screening CC(C)NC(=O)N1C[C@@H]2C(c3ccccc3)[C@H](C1)N2CC1CC1 (some centres undefined) returned CD40 NFkB inh inactive.
Screening O=C(Cc1ccncc1)N1CCCCN2[C@H](CO)[C@H](c3ccc(C#Cc4ccccc4F)cc3)[C@H]2C1 returned CD40 NFkB inh inactive.
Screening COC(=O)[C@H]1[C@H](CO)[C@H]2Cn3c(ccc(-c4ccccc4)c3=O)[C@@H]1N2S(=O)(=O)c1ccccc1C returned CD40 NFkB inh inactive.
c1ccc(Cn2ccnc2)cc1 was read as CD40 NFkB inh inactive.
`C=CCN1[C@@H]2CN(C(=O)NC(C)C)C[C@H]1C2c1ccccc1` (some centres undefined) gave CD40 NFkB inh inactive.
For C/C=C/c1ccc(C2[C@@H]3CN(C(=O)C4CC4)C[C@H]2N3)cc1 (some centres undefined) the results were CD40 NFkB inh inactive.
C[C@@H]1CN([C@@H](C)CO)C(=O)c2c(c3ccccc3n2C)-c2ccccc2CO[C@H]1CN(C)C(=O)Oc1ccccc1 was read as CD40 NFkB inh inactive.
`COc1cccc(-c2ccc([C@H]3[C@@H](CO)N4CCCCN(C(=O)Cc5ccncc5)C[C@@H]34)cc2)c1` gave CD40 NFkB inh inactive.
Screening OC[C@@H]1[C@@H]2c3ccccc3NC[C@@H]2N1Cc1cccnc1 returned CD40 NFkB inh inactive.
COc1ccc2[nH]cc(CCN)c2c1 was read as CD40 NFkB inh inactive.
Screening CC(=O)N1C2CN(C)CC1C2c1ccc(Br)cc1 (centres undefined) returned CD40 NFkB inh inactive.
`COc1cccc(-c2ccc([C@@H]3[C@@H](CO)N4CCCCN(C(=O)Cc5ccncc5)C[C@H]34)cc2)c1` gave CD40 NFkB inh inactive.
Screening CN1C[C@@H]2N[C@H](C1)C2c1ccc(Br)cc1 (some centres undefined) returned CD40 NFkB inh inactive.
CC(=O)N1C[C@@H]2N[C@H](C1)C2c1ccccc1 (some centres undefined) was read as CD40 NFkB inh inactive.
For CC1=CC2OC3CC4OC(=O)C=CC=CC(C(C)O)OCC(O)C5(C)OC5C(=O)OCC2(CC1O)C4(C)C31CO1 (centres undefined) the results were CD40 NFkB inh 86.
COc1ccc2[nH]c(C)c(CCNCc3cn(C)c4ccccc34)c2c1 was read as CD40 NFkB inh inactive.
Screening COc1ccc2[nH]c3c(c2c1)CCN=C3C returned CD40 NFkB inh 58.
For CN1C2CN(CC(F)(F)F)CC1C2c1ccc(Br)cc1 (centres undefined) the results were CD40 NFkB inh inactive.
